Results taken from PubChem BioAssay (NCATS).
Inconclusive results are not listed. Where a call stands in place of a potency, no number is given. Activity calls are given as the source filed them. The call rests on the fitted dose curve.

test: Cytotoxicity counterscreen for inhibitors of SARS-CoV-2 cell entry (AID 1645845); conditions: cell viability (SARS-CoV-2 entry assay cells); series mostly up to 57.1 µM; further: nearly all actives have a fitted effect of over 50% in size
Procedure, shortened: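 HEK293-ACE2 cells (Expi293F stably expressing human ACE2) seeded overnight, then compound for 1 h plus 48 h at 37C. Viability as ATP content by luminescence; normalized to wells with cells and media-only wells.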

Row | SMILES | Potency | activity change, negative = cytotoxicity
1 | CC(C)(C)NCC(O)COc1cccc2c1CCC(=O)N2 (configuration not stated) | inactive | –
2 | Nc1ccc(S(=O)(=O)Nc2cnc3ccccc3n2)cc1 | inactive | –
3 | C[N+]1(C)CCC(=C(c2ccccc2)c2ccccc2)CC1 | inactive | –
4 | O=c1cc(CO)occ1O | inactive | –
5 | NS(=O)(=O)c1cc2c(cc1Cl)NCNS2(=O)=O | inactive | –
6 | NCCc1ccc(O)c(O)c1 | inactive | –
7 | C=CCCCCCCCCC(=O)O | inactive | –
8 | O=c1ccc2ccccc2o1 | inactive | –
9 | CN1CCN(c2c(F)cc3c(=O)c(C(=O)O)cn(CCF)c3c2F)CC1 | inactive | –
10 | C[C@H](N)[C@H](O)c1cccc(O)c1 | inactive | –
11 | N[C@@H](CSSC[C@H](N)C(=O)O)C(=O)O | – | 0.929% [at 0.702 µM] (inactive)
12 | C[C@@H](O)[C@H](N)C(=O)O | inactive | –
13 | CC(=O)Oc1ccc(C(c2ccc(OC(C)=O)cc2)c2ccccn2)cc1 | inactive | –
14 | CC(O)Cn1cnc2c1c(=O)n(C)c(=O)n2C (configuration not stated) | inactive | –
15 | CC(=O)O[C@]1(C(C)=O)CC[C@H]2[C@@H]3C=C(Cl)C4=CC(=O)CC[C@]4(C)[C@H]3CC[C@@]21C | inactive | –
16 | CCN(CC)C(=O)N1CCN(C)CC1 | inactive | –
17 | O=C(CCCN1CC=C(n2c(=O)[nH]c3ccccc32)CC1)c1ccc(F)cc1 | inactive | –
18 | Clc1ccc(Nc2nnc(Cc3ccncc3)c3ccccc23)cc1 | inactive | –
19 | NS(=O)(=O)c1cc2c(cc1Cl)NC(CSCc1ccccc1)=NS2(=O)=O | inactive | –
20 | CCN(CC)C(=O)c1cccc(C)c1 | inactive | –
21 | CCOC(=O)c1ccc(OC(=O)CCCCCN=C(N)N)cc1 | inactive | –
22 | O=C(c1ccc(F)cc1)C1CCN(CCn2c(=O)[nH]c3ccccc3c2=O)CC1 | inactive | –
